Assay outcomes deposited in PubChem by National Center for Advancing Translational Sciences (NCATS).
Compounds with a hit are over-represented: about 19% of the library has one in this group of screens.
KB-3-1 cytotox – qHTS assay for MDR1-selective chemotherapeutics: Primary screen using the parental adenocarcinoma cell KB-3-1; KB-3-1 viability, CellTiter-Glo ATP luminescence, 72 h; Potency, µM (highest dose often 46.1 µM), actives largely listed as cytotoxic; 400,000 compounds, 1.4% hits; AID 1347075, 2019; also: nearly all actives have a fitted effect of over 60% in size
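Parental KB-3-1 adenocarcinoma cells in phenol-red-free DMEM with 10% FBS were pin-treated with compounds at several concentrations, incubated 72 h at 37 °C, and viability read by CellTiter-Glo luminescence; concentration-effect curves were fitted after normalization.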
DT40 TDP1 CPT – qHTS for Inhibitors of human tyrosyl-DNA phosphodiesterase 1 (TDP1): qHTS in cells in presence of CPT; 420,000 compounds, 12% hits; Potency, µM (series often up to 46.2 µM), for the others: top-dose activity change, negative = growth inhibition, hits mostly inhibitors; chicken DT40 Tdp1-/-;hTDP1 cells + 20 nM CPT, ATP luminescence, 48 h; also: nearly all actives have a fitted effect of over 55% in size
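Chicken DT40 Tdp1-/- cells complemented with human TDP1, 400 cells/well, exposed to compounds plus 20 nM camptothecin for at least 48 h at 37 C; viability read as ATP content by CellTiter-Glo luminescence.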
HT1080-NT tox – qHTS for induction of synthetic lethality in tumor cells producing 2HG: qHTS for the HT-1080-NT fibrosarcoma cell line | HT-1080-NT fibrosarcoma viability, CellTiter-Glo ATP luminescence, 48 h | Potency, µM (top dose mostly 46.1 µM), for inactives: top-dose activity, negative = less viability, usual class: cytotoxic | 360,000 compounds, 1.6% hits;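 also: NT is the 2HG producing partner of a matched IDH1 knockdown line; 0% = DMSO-treated cells and -100% = media-only wells without cells; nearly all actives have a fitted effect of over 55% in size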
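Viability of the 2HG-overproducing fibrosarcoma line after 48 hours of compound exposure at 37 degrees C was determined by luminescence with CellTiter-Glo, and concentration-effect curves were then fitted and categorized.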
DT40 TDP1 no CPT – qHTS for Inhibitors of human tyrosyl-DNA phosphodiesterase 1 (TDP1): qHTS in cells in absence of CPT | DT40 Tdp1-/- hTDP1 cells, no CPT, ATP luminescence, 48 h | Potency, µM (top dose mostly 46.2 µM), without a hit: at the top dose activity change, negative = growth inhibition, hits mostly inhibitors | 420,000 compounds, 15% hits; also: nearly all actives have a fitted effect of over 55% in size
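A cellular qHTS used chicken DT40 cells lacking endogenous Tdp1 but carrying stably transfected human TDP1. Compounds were applied without camptothecin, and cell growth kinetics were judged by ATP-dependent luminescence after ≥48 hr.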
HT1080 IDH1KD tx – qHTS for induction of synthetic lethality in tumor cells producing 2HG: qHTS for the HT-1080-IDH1KD cell line; 360,000 compounds, 2% hits; HT-1080 IDH1 knockdown viability, ATP luminescence, 48 h; AID 686971, 2013; Potency, µM (titrated, usually from 46.1 µM), without a hit: at the highest dose activity, negative = toxicity, most hits filed as cytotoxic;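 also: 0% = DMSO wells and -100% = cell-free medium wells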
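In this qHTS, HT-1080 cells depleted of IDH1 are exposed for 48 h at 37 °C to compound titrations. Toxicity is scored from CellTiter-Glo luminescence, with DMSO as full viability and medium alone as none.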
KB-V1 cytotox – qHTS assay for MDR1-selective chemotherapeutics: Primary screen using the drug-selected MDR subline cells KB-V1; KB-V1 MDR cells viability, CellTiter-Glo, 72 h; Potency, µM (highest dose often 46.1 µM), usual class: cytotoxic; 400,000 compounds, 3.4% hits; AID 1347076, 2019; also: nearly all actives have a fitted effect of over 60% in size
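Cytotoxicity toward P-gp-expressing KB-V1 cells was determined as loss of CellTiter-Glo luminescence after 72 h at 37 degrees C. Compounds were tested in quantitative HTS format across a concentration range, with curves fitted to normalized data.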
* = called active by the depositor. Calls follow the shape of the dose curve; as a rule, active = well fitted curve in the direction sought with a large enough effect; inconclusive = small, poorly fitted or top-dose-only effect, or another doubt; inactive = no such curve, though single readings can be large; an effect the other way counts as inactive or inconclusive. Unless noted, % is scaled to controls: 0 for no effect and ±100 for the full control effect; potency is read from the fitted curve at half-maximal effect.

How did Clc1ccc(-c2csc(=Nc3cccnc3)n2CCCn2ccnc2)cc1Cl do in these assays?
KB-3-1 cytotox: 15µM*; DT40 TDP1 CPT: 23µM*; HT1080-NT tox: -25%; DT40 TDP1 no CPT: 15µM*; HT1080 IDH1KD tx: -23%; KB-V1 cytotox: 10µM*

Results for CC(NC(=O)c1c2c(nc3ccccc13)C(=O)N(C1CCCCC1)C2)c1ccccc1 (centres undefined) ?
KB-3-1 cytotox: inactive; DT40 TDP1 CPT: 16µM*; DT40 TDP1 no CPT: 18µM*; KB-V1 cytotox: inactive

What do the screens show for `Cc1ccsc1C(=O)OCC(=O)NC1CCS(=O)(=O)C1` (centres undefined)?
KB-3-1 cytotox: inactive; DT40 TDP1 CPT: 1%; HT1080-NT tox: 11%; DT40 TDP1 no CPT: 3%; HT1080 IDH1KD tx: 11%; KB-V1 cytotox: inactive

What do the screens show for `COc1ccc(-c2cc3nc(NCCCN(C)C)n(C)c(=O)c3s2)c(C)c1`?
KB-3-1 cytotox: inactive; DT40 TDP1 CPT: inconclusive; HT1080-NT tox: inconclusive; DT40 TDP1 no CPT: inconclusive; HT1080 IDH1KD tx: -29%; KB-V1 cytotox: inactive

How did CC(OC(=O)C1=Cc2ccccc2OC1)C(=O)NCc1ccco1 (centres undefined) do in these assays?
KB-3-1 cytotox: inactive; DT40 TDP1 CPT: -8%; HT1080-NT tox: 0%; DT40 TDP1 no CPT: inconclusive; HT1080 IDH1KD tx: 0%; KB-V1 cytotox: inactive

What do the screens show for `CN(CC(=O)NCCc1ccc(S(N)(=O)=O)cc1)CC(=O)Nc1ccccc1Cl`?
KB-3-1 cytotox: inactive; DT40 TDP1 CPT: -18%; HT1080-NT tox: 0%; DT40 TDP1 no CPT: -16%; HT1080 IDH1KD tx: -1%; KB-V1 cytotox: inactive

How did CCOC(=O)c1ccc(N2C(=O)c3n[nH]c(-c4ccco4)c3C2c2cccc(OC)c2)cc1 (centres undefined) do in these assays?
KB-3-1 cytotox: inconclusive; DT40 TDP1 CPT: 23µM*; DT40 TDP1 no CPT: 18µM*; KB-V1 cytotox: inconclusive

How did Cc1cc(C)c(S(=O)(=O)NCC(c2cccs2)S(=O)(=O)c2ccccc2)c(C)c1 (centres undefined) do in these assays?
DT40 TDP1 CPT: 1.2µM*; DT40 TDP1 no CPT: 4.1µM*

Results for OCCN1CCN(C(=S)c2ccc(Cl)c(Cl)c2)CC1 ?
KB-3-1 cytotox: inactive; DT40 TDP1 CPT: 18µM*; HT1080-NT tox: -2%; DT40 TDP1 no CPT: 18µM*; HT1080 IDH1KD tx: 2%; KB-V1 cytotox: inactive

Results for CC(CCc1ccccc1)NC(=O)Cn1ncc2c3ccccc3n(Cc3ccc(F)cc3)c2c1=O (centres undefined) ?
KB-3-1 cytotox: inactive; DT40 TDP1 CPT: inconclusive; DT40 TDP1 no CPT: inconclusive; KB-V1 cytotox: inactive

Results for COc1ccccc1-c1cnn2c(NCc3ccccc3)cc(C)nc12 ?
KB-3-1 cytotox: inactive; DT40 TDP1 CPT: inconclusive; HT1080-NT tox: -1%; DT40 TDP1 no CPT: inconclusive; HT1080 IDH1KD tx: 8%; KB-V1 cytotox: inactive

How did CC(=O)c1sc2c(c1OC(=O)c1ccc(Cl)cc1Cl)c(=O)n(-c1ccccc1)c(=S)n2-c1ccccc1 do in these assays?
KB-3-1 cytotox: inconclusive; DT40 TDP1 CPT: inconclusive; HT1080-NT tox: 1.5µM*; DT40 TDP1 no CPT: 21µM*; HT1080 IDH1KD tx: 2.6µM*; KB-V1 cytotox: inconclusive

What do the screens show for `Cc1ccc2nc(=O)c(NNc3ccccc3)cnc2c1`?
KB-3-1 cytotox: inactive; DT40 TDP1 CPT: inconclusive; HT1080-NT tox: 8%; DT40 TDP1 no CPT: 10µM*; HT1080 IDH1KD tx: -6%; KB-V1 cytotox: inactive

What do the screens show for `CC(=O)c1ccc2c3c(cc(C)c2c1)CCCC3`?
KB-3-1 cytotox: inactive; DT40 TDP1 CPT: 22%; HT1080-NT tox: inconclusive; DT40 TDP1 no CPT: -17%; HT1080 IDH1KD tx: 7%; KB-V1 cytotox: inactive

How did CCn1c(=O)cc(OCC(=O)NC2CC2)c2ccccc21 do in these assays?
KB-3-1 cytotox: inactive; DT40 TDP1 CPT: 2%; HT1080-NT tox: -20%; DT40 TDP1 no CPT: 30%; HT1080 IDH1KD tx: -2%; KB-V1 cytotox: inactive

How did COc1ccc([C@H]2C[C@H](n3cc(-c4ccc(F)cc4)nn3)[C@@H](O)CN2CC2CCCCC2)cc1 do in these assays?
KB-3-1 cytotox: inconclusive; DT40 TDP1 CPT: inconclusive; HT1080-NT tox: inconclusive; DT40 TDP1 no CPT: inconclusive; HT1080 IDH1KD tx: -22%; KB-V1 cytotox: inactive

What do the screens show for `C=CCn1c(COc2cccc(C)c2C)nnc1SCC(=O)N1CCN(c2ccccc2)CC1`?
KB-3-1 cytotox: inconclusive; DT40 TDP1 CPT: inconclusive; HT1080-NT tox: -25%; DT40 TDP1 no CPT: inconclusive; HT1080 IDH1KD tx: -33%; KB-V1 cytotox: inactive

What do the screens show for `COc1cc(C(=O)NCCCc2nc3ccccc3n2CC(C)C)cc(OC)c1OC`?
KB-3-1 cytotox: inactive; DT40 TDP1 CPT: 21µM*; DT40 TDP1 no CPT: inconclusive; KB-V1 cytotox: inactive

Results for CC(C)C(=O)Nc1nc(-c2ccc3c(c2)CCN3C(=O)C2CC2)cs1 ?
KB-3-1 cytotox: inactive; DT40 TDP1 CPT: 12µM*; HT1080-NT tox: 9%; DT40 TDP1 no CPT: 13µM*; HT1080 IDH1KD tx: 5%; KB-V1 cytotox: inactive

How did COc1ccc(OC)c(CCNC(=O)c2ccc(CS(=O)Cc3cccc(Cl)c3)o2)c1 (centres undefined) do in these assays?
KB-3-1 cytotox: inactive; DT40 TDP1 CPT: 23µM*; HT1080-NT tox: -20%; DT40 TDP1 no CPT: 21µM*; HT1080 IDH1KD tx: -8%; KB-V1 cytotox: inactive

What do the screens show for `CCOC(=O)c1sc(=S)n(C)c1NC(=O)c1ccc(C(C)(C)C)cc1`?
KB-3-1 cytotox: inconclusive; DT40 TDP1 CPT: inconclusive; HT1080-NT tox: inconclusive; DT40 TDP1 no CPT: inconclusive; HT1080 IDH1KD tx: 16µM*; KB-V1 cytotox: inconclusive
